The target in test [1] is Nuclear receptor coactivator 1 (Homo sapiens) (UniProt Q15788). In words: SRC1 coactivator transcriptional activity inhibitors, confirmation, cell-based, luminescence, quadruplicate (AID 588820;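 active = mean inhibition above 46.68%, the untreated control wells mean plus 3 SD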;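 note: 0% = DMSO wells and 100% = gossypol 36 µM treated wells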). As to conditions: HEK293 GAL4-SRC1 luciferase reporter, at 3.6 µM, hits give high values. A general note: Reporter assays use an easily measured gene product as a stand-in for the process of interest.
Nuclear receptor coactivator 1 (Homo sapiens), sequence (Q15788 whole entry, looked up, the tested form may be a part): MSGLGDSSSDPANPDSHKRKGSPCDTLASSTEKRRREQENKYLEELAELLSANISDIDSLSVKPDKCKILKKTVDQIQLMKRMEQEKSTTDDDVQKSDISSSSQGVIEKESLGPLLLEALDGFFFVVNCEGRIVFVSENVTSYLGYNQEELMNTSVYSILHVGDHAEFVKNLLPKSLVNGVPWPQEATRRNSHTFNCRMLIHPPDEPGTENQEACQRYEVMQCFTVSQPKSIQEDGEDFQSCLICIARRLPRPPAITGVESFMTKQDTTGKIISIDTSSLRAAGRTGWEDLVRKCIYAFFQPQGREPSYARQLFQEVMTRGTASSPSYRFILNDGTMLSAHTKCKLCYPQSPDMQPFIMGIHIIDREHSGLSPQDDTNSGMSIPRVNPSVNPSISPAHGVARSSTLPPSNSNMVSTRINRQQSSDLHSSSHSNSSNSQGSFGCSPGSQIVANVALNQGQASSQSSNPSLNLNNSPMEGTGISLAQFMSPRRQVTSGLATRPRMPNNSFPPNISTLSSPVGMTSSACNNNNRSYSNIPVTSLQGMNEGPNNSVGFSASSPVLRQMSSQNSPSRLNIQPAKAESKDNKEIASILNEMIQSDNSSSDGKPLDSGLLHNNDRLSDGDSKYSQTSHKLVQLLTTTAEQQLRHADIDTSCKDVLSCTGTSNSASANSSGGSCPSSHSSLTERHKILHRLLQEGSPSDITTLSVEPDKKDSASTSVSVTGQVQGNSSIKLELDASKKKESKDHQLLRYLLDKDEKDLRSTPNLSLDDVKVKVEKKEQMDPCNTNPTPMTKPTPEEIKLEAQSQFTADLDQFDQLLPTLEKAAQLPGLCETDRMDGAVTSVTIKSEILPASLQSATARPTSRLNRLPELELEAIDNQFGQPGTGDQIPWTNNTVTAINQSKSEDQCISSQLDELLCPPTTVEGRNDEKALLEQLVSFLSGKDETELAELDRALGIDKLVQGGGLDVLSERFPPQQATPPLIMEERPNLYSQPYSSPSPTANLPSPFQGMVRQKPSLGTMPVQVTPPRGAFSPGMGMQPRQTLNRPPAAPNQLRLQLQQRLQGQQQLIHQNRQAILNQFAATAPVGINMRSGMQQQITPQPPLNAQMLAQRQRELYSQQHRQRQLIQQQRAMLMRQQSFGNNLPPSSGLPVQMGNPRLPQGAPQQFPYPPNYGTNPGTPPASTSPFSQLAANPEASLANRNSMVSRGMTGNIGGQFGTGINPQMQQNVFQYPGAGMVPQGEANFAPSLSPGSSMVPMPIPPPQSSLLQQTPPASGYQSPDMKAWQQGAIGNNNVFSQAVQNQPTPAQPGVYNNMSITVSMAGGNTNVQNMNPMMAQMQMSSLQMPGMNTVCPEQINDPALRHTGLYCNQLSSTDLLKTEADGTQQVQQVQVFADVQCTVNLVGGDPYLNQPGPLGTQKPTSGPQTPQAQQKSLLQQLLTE

A short description of test [2]: VP16 transactivation inhibitors, counter-screen for SRC1 inhibitor project, cell-based, luminescence, high throughput (AID 588824). As to conditions: cell-based VP16 transactivation luciferase luminescence; at 3.6 µM; hits give high values. (The purpose of a counterscreen is to sort out artefacts and off-target activity.)
A short description of test [3]: StAR promoter reporter inhibitors, counter-screen for LRH-1 inverse agonist project, cell-based, luminescence, high throughput (AID 651611; in the data active = inhibition above about 28%). Conditions: StAR promoter luciferase reporter counterscreen, at 3.6 µM, hits give high values.
Test [4] concerns the target Nuclear receptor subfamily 5 group A member 2 (Homo sapiens) (UniProt O00482). In words: LRH-1 (NR5A2) inverse agonists, retest, confirmation, cell-based, luminescence (AID 651613; in the data active = inhibition above about 42%;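 note: HEK293T cells co-transfected with LRH-1 and StAR promoter luciferase reporter; 0% = vehicle wells and 100% = parental cells lacking receptor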). As to conditions: cell-based LRH-1 luciferase reporter, inverse agonism; at 3.6 µM; hits give high values.
For test [5], the target named is Steroidogenic factor 1 (Homo sapiens) (UniProt Q13285). As to the kind of experiment: SF1 (NR5A1) inverse agonists, counter-screen for LRH-1 inverse agonist project, cell-based, luminescence, high throughput (AID 651614; in the data active = inhibition above about 44%;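 note: cells cotransfected with StAR promoter reporter and SF1 expression vector; 0% = vehicle on cells with receptor and 100% = vehicle on cells lacking receptor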). Conditions: cell-based SF1 luciferase reporter, at 3.6 µM, hits give high values.
Steroidogenic factor 1 (Homo sapiens), sequence (Q13285 whole entry, looked up, the tested form may be a part): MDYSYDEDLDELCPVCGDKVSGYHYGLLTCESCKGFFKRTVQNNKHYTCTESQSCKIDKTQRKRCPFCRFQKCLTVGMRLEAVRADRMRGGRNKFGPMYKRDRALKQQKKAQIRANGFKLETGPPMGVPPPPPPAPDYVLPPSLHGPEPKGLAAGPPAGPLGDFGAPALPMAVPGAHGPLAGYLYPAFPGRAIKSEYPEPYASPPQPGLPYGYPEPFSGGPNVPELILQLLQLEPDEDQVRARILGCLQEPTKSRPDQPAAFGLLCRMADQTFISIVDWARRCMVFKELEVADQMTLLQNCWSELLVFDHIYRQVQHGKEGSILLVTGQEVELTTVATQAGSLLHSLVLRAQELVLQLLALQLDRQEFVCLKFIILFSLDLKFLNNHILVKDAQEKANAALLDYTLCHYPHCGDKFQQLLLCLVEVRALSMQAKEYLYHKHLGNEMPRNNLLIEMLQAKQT
A short description of test [6]: VP16 transactivation reporter inhibitors, counter-screen for LRH-1 inverse agonist project, cell-based, luminescence, high throughput (AID 651615; in the data active = inhibition above about 33%). Conditions: Gal4-VP16 luciferase reporter cells, at 3.6 µM, hits give high values.
Test [7] has as its target Photoreceptor-specific nuclear receptor (Homo sapiens) (UniProt Q9Y5X4). As to the kind of experiment: NR2E3 agonist confirmation in cells, cell-based, luminescence, CHO-S two-hybrid (AID 624378;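 active = average inhibition above a cutoff equal to the mean inhibition of all tested compounds plus one SD, cut at about 70% in these data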;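 note: 0% = DMSO in NR2E3 cells and 100% = DMSO in cells lacking NR2E3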). As to conditions: CHO-S mammalian two-hybrid NR2E3-NCOR, luciferase luminescence; at 3.98 µM; hits give high values.
The nature of test [8]: GAL4-VP16 reporter modulators, confirmation, counter-screen for NR2E3 agonist project, cell-based, luminescence, CHO-S, high throughput (AID 624379;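 active = mean inhibition above a cutoff equal to the average over all tested compounds plus one standard deviation, cut at about 70% in these data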;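 note: luciferase from a UAS reporter driven by GAL4-VP16 transactivation; 0% = DMSO with VP16-transfected cells and 100% = DMSO with cells lacking VP16; higher means less reporter light so more repression of VP16 activity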). Conditions: CHO-S GAL4-VP16 luciferase reporter, at 3.98 µM, hits give high values.
A short description of test [9]: Gal4-VP16 luciferase reporter inhibitors, counter-screen for COUP-TFII antagonist project, cell-based, luminescence, HEK293 (AID 687007; in the data active = inhibition above about 13%). As to conditions: at 8.5 µM, hits give high values.
Test [10] deals with COUP transcription factor 2 (Homo sapiens) (UniProt P24468). In words: NR2F2 transcriptional activity inhibitors, confirmation, cell-based, luciferase reporter, HEK293, triplicate (AID 687008;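 active = mean inhibition over three repeats above a set limit taken from the earlier primary screen, cut at about 38% in these data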;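 note: 100% = cells given the luciferase reporter alone without the COUP-TF2 vector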). As to conditions: HEK293 NGFI-A luciferase reporter, luminescence; at 8.5 µM; hits give high values.
COUP transcription factor 2 (Homo sapiens), sequence (P24468 whole entry, looked up): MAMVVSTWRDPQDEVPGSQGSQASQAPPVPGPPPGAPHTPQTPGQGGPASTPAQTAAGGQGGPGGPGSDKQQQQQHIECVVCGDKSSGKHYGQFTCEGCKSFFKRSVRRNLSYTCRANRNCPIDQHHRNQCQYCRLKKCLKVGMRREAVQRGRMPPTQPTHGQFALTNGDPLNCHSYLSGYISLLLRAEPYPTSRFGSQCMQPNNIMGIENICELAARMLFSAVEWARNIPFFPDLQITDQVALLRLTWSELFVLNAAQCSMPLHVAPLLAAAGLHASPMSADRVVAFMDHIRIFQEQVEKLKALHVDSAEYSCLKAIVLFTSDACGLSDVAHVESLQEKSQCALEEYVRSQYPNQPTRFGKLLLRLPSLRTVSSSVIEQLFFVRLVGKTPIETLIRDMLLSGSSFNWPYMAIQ

Usually inhibition stands for the change of the read-out against control, counted positive when it falls.

Molecules are shown by their SMILES. Unmarked numbers belong to inactive results. This is one part of the list. The source made the active and inactive calls. Cut-off read from the data, not from the text of the source, unless noted: active = inhibition above about 25%; inactive = the rest.

Nuclear receptor subfamily 5 group A member 2 (Homo sapiens), sequence (O00482 whole entry, looked up): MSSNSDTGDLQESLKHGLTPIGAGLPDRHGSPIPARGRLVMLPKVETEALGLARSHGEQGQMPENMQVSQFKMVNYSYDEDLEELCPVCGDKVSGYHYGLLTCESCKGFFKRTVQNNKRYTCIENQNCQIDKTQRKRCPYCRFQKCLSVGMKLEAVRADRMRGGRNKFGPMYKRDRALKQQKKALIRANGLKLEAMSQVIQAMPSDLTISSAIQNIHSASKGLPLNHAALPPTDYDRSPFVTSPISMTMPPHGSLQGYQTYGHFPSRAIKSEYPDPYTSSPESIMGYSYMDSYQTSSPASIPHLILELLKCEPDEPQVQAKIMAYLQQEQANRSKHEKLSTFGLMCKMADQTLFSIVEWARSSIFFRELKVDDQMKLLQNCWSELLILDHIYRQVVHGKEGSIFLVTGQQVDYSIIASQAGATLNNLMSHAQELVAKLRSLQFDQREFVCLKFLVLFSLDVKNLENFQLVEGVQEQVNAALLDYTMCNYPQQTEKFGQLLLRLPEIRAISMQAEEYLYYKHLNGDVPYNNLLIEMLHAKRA
Photoreceptor-specific nuclear receptor (Homo sapiens), sequence (Q9Y5X4 whole entry, looked up, the tested form may be a part): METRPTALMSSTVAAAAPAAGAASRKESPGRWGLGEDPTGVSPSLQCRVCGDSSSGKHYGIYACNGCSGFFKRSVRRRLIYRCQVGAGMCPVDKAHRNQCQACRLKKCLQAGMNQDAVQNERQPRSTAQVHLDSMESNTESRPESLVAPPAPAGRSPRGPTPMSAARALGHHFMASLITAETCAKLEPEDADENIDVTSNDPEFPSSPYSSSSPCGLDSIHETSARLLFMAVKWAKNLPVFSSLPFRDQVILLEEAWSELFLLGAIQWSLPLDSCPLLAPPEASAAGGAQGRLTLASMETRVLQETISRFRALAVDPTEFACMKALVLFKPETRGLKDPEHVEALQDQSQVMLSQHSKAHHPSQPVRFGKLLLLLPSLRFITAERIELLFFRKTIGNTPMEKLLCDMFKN

For the compound `Cn1c(=O)[nH]c(=O)c2c1nc(N1CCCCC1)n2CC(O)COc1ccc([N+](=O)[O-])cc1` (configuration not stated), the inhibition was -27.8% in [1] and -19% in test [2].
In the case of `CCc1nc2c(OCc3c(C)noc3C)cccn2c1N(C=O)Cc1ccccc1`, the values for the inhibition in test [1] and in test [2] were -4.23% and -5.1%, respectively.
The like results for `CC1(C(=O)NS(=O)(=O)Cc2cccc(Cl)c2)CCN1C(=O)Cc1ccc(-c2ccccc2)cc1` (configuration not stated) were, in that order, -5.52% and -14.3%.
The like results for `C[C@H]1CN([C@@H](C)CO)C(=O)CCCn2nncc2CO[C@H]1CN(C)C(=O)C1CCCCC1` were, in that order, -19.8% and -11.3%.
For `Brc1ccc2c(c1)-c1ccccc1C1=NCCN12`, the inhibition in test [1] is -49.1%; in [2], 40.9% (active); in test [3] it was 39% (active); in test [4], 104% (active); in test [5], 75.8% (active); in test [6], 71.6% (active).
As to `COc1ccc(CNC(=O)c2cccc3c(-c4cccnc4)coc23)cc1OC`, the inhibition in test [1] was -25.2%; in test [2], 43.8% (active); in test [3], 48.5% (active); in test [4], 59.9% (active); in [5], 66.4% (active); in [6], 67.4% (active).
As to `CCOC(=O)Cc1csc(SCC(=O)c2c(N)n(CC(C)C)c(=O)n(C)c2=O)n1`, the inhibition is -7.3% in test [1] and 26.3% (active) in [2].
The like results for `CCN(CC)S(=O)(=O)c1ccc(NC(=O)c2ccc(N3CCCC3=O)cc2)cc1` were, in that order, 3.05% and 22.8%.
With `CCN(CC)CCn1nc2c3c(cccc3c1=O)-c1ccccc1-2`, the inhibition in test [1] was 28.6%; in [2], 54.7% (active); in test [3] it was 54.2% (active); in [4], 84.5% (active); in [5], 80.1% (active); in [6], 79.5% (active).
Regarding `COc1ccccc1-n1nnnc1SC(C)C(=O)NC1CCCC1` (configuration not stated), the figures for the inhibition in [1] and in [2] were -17.1% and -10.9%, respectively.
Consider `Cc1ccc(/C=C2/CNC/C(=C/c3ccc(C)cc3)C2=O)cc1`, for which the inhibition in [1] is -19.2%; in [2], 43.8% (active); in [3], 47% (active); in test [4], 79.3% (active); in test [5], 64.9% (active); in [6], 80.2% (active).
Turning to `CC1(C)CC(NCc2ccccc2)CCO1` (configuration not stated), the inhibition in [1] is -24.7%; in [2], -4.92%.
For `Cc1cc(C)c(S(=O)(=O)N2CCCC2=O)c(C)c1N(C)S(C)(=O)=O`, in that order: 0.14% and -4.1%.
As to `COc1cccc(CNc2nc(NCc3cccs3)nc3ccsc23)c1`, the inhibition in [1] was -9.48%; in [2], 2.77%; in [7], 67.6%; in test [8] it was 47.4%; in test [9] it was -0.37%; in [10], 13.2%.
For the compound `O=C(Nc1nc(-c2ccccn2)cs1)c1cccc(-n2cnnn2)c1`, the inhibition in test [1] was 17.6%; in [2], 7.13%.
With `Cc1c(C(C)C)c(=O)n(-c2ccc(S(=O)(=O)NCc3ccccc3)cc2)n1C`, the inhibition in test [1] is -18.5%; in test [2] it was 30.9% (active); in test [3], 16.5%; in [4] it was 54.3% (active); in test [5] it was 55.1% (active); in test [6], 44.1% (active).
`Cc1cc(C)c(CN2CCN(C(=O)Cn3cnc4c(NCc5ccccc5)ncnc43)CC2)c(C)c1`: the inhibition was -9.2% in test [1]; 43.4% (active) in test [2]; 35% (active) in test [3]; 54.1% (active) in test [4]; 57.5% (active) in test [5]; 57.9% (active) in test [6].
